Results on 40 molecules are retold here after PubChem BioAssay.

Structures are written as SMILES. The source made the active and inactive calls. Cut-off read from the data, not from the text of the source, unless noted: active = inhibition above about 30%; inactive = the rest.

For one assay, the target named is Nuclear receptor coactivator 3 (Homo sapiens) (UniProt Q9Y6Q9). In words: NCOA3 GAL4-fusion reporter inhibition – cell-based, luminescence, quadruplicate, confirmation (AID 588792;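 active = mean inhibition over 43.08%, the solvent-only control mean plus 3 SD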;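 note: 0% = DMSO treated cells and 100% = gossypol at 36 µM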). As to conditions: HEK293 GAL4-SRC3 luciferase reporter, at 3.6 µM, hits give high values.
Chain of Nuclear receptor coactivator 3 (Homo sapiens) (Q9Y6Q9 whole entry, looked up, the tested form may be a part): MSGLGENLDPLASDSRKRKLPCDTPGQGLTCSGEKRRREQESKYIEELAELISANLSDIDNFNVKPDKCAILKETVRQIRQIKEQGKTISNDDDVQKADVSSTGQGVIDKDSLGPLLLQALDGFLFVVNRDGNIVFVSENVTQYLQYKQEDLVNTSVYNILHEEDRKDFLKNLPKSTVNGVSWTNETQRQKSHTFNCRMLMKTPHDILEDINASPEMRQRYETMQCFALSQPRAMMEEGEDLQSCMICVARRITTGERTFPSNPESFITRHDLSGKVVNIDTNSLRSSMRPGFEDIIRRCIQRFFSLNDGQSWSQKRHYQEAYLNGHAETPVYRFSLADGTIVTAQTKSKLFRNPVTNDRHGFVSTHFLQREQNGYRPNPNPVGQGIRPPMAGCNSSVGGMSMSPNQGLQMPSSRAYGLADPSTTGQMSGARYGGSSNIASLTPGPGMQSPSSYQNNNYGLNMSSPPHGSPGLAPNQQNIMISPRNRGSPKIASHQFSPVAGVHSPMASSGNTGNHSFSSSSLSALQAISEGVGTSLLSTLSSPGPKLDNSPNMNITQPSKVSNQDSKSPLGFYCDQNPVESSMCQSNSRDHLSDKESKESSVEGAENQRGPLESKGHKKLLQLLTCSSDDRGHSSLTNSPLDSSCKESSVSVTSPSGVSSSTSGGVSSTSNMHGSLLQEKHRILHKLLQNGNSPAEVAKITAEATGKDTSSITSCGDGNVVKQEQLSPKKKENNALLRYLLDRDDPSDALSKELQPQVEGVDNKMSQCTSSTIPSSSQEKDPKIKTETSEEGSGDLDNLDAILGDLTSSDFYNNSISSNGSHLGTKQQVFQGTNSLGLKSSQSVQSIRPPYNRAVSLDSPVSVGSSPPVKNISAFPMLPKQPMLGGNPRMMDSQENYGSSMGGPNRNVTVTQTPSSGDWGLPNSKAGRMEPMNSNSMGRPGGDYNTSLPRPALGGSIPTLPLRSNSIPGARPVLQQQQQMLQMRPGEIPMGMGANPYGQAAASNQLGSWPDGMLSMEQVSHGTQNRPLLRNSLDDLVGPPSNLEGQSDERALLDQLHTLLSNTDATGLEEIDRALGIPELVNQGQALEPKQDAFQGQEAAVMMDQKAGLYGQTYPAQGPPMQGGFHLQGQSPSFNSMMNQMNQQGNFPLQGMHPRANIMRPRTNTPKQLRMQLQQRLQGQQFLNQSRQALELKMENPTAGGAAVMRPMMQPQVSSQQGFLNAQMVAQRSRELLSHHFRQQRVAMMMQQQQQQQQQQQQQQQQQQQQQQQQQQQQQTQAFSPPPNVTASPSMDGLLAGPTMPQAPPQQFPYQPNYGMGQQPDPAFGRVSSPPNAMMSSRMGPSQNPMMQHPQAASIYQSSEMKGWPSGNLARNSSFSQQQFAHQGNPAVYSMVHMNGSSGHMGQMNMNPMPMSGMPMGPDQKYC
One may read the inhibition as the drop in the measured response relative to a control, in per cent. As for `O=C(CCc1ccccc1)N/N=C/c1cc(Br)ccc1O`, the inhibition was 24.5% (inactive).
With `CN1/C(=C\C(=O)C[n+]2cccc(Br)c2)C(C)(C)c2ccccc21`, the inhibition is 25.3% (inactive).
As for `NC(=S)Nc1cc(Cl)cc(Cl)c1`, the inhibition was 23.7% (inactive).
Same read-out and setting: the figure for `Cc1cccc(OCC(=O)NCC(=O)N/N=C/c2ccc(O)cc2O)c1` is 15.4% (inactive); for `O=C1C=CC(=O)N1CCNc1ncc(C(F)(F)F)cc1Cl` it is 7.05% (inactive); for `O=C(Nc1ccccc1C(=O)Nc1nnc(C(F)(F)F)s1)c1ccccc1Cl` it is 12.3% (inactive).
With `COc1cc(C=CC(=O)c2ccccc2)cc(OC)c1OC`, the inhibition is 28.4% (inactive).
Consider `CN1CCN(S(=O)(=O)c2ccc(Sc3nnnn3-c3ccccc3)c([N+](=O)[O-])c2)CC1`, for which the inhibition is 24.5% (inactive).
The same measure, in the same setting: the result for `COc1ccc(CN2C(=O)c3cccnc3C2=O)cc1S(=O)(=O)NCc1ccccc1` reads 8.01% (inactive); that for `CCCCCCSc1ccc([C@H]2N[C@@](CC(C)C)(C(=O)OC)[C@H]3C(=O)N(C)C(=O)[C@@H]23)cc1OC`, 4.49% (inactive); that for `C=C(C(=O)c1ccccc1)C(CC(=O)c1ccccc1)c1ccccc1` (stereo not given), 25.9% (inactive).
Same read-out and setting: the result for `CC1(C)CC2(CC(c3ccccc3F)c3cc(Cl)c(O)cc3O2)NC(=S)N1` (stereo not given) reads 16.6% (inactive); that for `CCCCC(O)(CCCC)C(=O)NN(C(=O)OCC)c1ccccc1`, 11.9% (inactive).
Regarding `COc1cccc2[nH]c(=O)c(-c3ccccc3)cc12`, the inhibition was -103% (inactive).
Regarding `O=C(Nc1ccn(Cc2ccccc2F)n1)c1ccc(COc2ccccc2Cl)cc1`, the inhibition is 10.9% (inactive).
The same measure, in the same setting: the result for `COc1ccc(-c2cc(C(=O)N3CCN(c4ncccn4)CC3)c3ccccc3n2)c(OC)c1` reads 0.79% (inactive).
The same measure, in the same setting: the figure for `COc1ccc(-n2nc(C(=O)NCC(=O)NCC3COc4ccccc4O3)c3ccccc3c2=O)cc1OC` (stereo not given) is -4.76% (inactive); for `Cc1cc(=O)oc2cc(NC(=O)COc3cccc(C(F)(F)F)c3)ccc12` it is 7.34% (inactive); for `CC(=O)c1c(O)cc2c3c1OC(C)(C)C1CCC(C)(CC31)O2` (stereo not given) it is 46.2% (active).
Same read-out and setting: the result for `O=C(NNC1=Nc2ccccc2SC1)c1ccc(Cl)cc1` reads 24.6% (inactive); that for `CC(=NNC(=O)c1ccncc1)c1ccc2ccccc2c1O`, 45.1% (active); that for `CCc1cccc(CC)c1NC(=O)CSc1nc2ccc(N3C(=O)C4C(C3=O)[C@H]3C=C[C@@H]4C3)cc2s1` (stereo not given in full), 1.87% (inactive).
For `OC[C@H]1O[C@@H](Oc2ccc(O)cc2)[C@H](O)[C@@H](O)[C@@H]1O`, the inhibition is 7.6% (inactive).
`O=C(CCc1ccncc1)NC1CCCc2c1cnn2-c1ccc(F)cc1F` (stereo not given): the inhibition is 0.71% (inactive).
On the same count and under the same terms, the figure for `O=C(CN1CC(c2ccccc2)CC1=O)N/N=C/c1cc(Br)ccc1O` (stereo not given) is 15.1% (inactive).
With `COc1ccc2nc(C)cc(Nc3ccc(N4CCN(C)CC4)cc3)c2c1`, the inhibition was 71.8% (active).
As to `O=C(CCl)NC1CCCc2ccccc21` (stereo not given), the inhibition is 1.81% (inactive).
Take `Cc1cccc(N2C(=O)c3cccnc3C2=O)c1`: the inhibition is 3.71% (inactive).
On the same count and under the same terms, the figure for `O=C(NCCCn1ccnc1)C(=O)NCc1ccc(Cl)cc1` is 20.3% (inactive); for `Cc1cccc(NC(=O)c2cc(-c3cccnc3)nc3c(C)cccc23)n1` it is 7.37% (inactive).
Same read-out and setting: the figure for `N#Cc1c(NCc2ccccc2)ccnc1Cl` is 27.5% (inactive); for `CCN(CC)CCOc1c(Br)ccc2c1sc1nc3n(c(=O)c12)CCC3` it is -18.1% (inactive); for `C=CCn1c(NCCc2ccccc2)nc2c1c(=O)n(C)c(=O)n2C` it is 4.32% (inactive).
On the same count and under the same terms, the figure for `CCOC(=O)C(=O)NNc1ccc(C)cc1` is -7.17% (inactive).
Regarding `Cn1nc(C(F)(F)F)c(-c2ccccc2)c1NC(=O)c1cccnc1`, the inhibition is 18.6% (inactive).
Regarding `Nc1nc(CCl)nc(N(c2ccccc2)c2ccccc2)n1`, the inhibition is 18.4% (inactive).
The same measure, in the same setting: the figure for `CC(=O)N(Cc1ccc(F)cc1)C1=C(NCc2ccccc2)C(=O)c2ccccc2C1=O` is 30.9% (inactive); for `CC(=O)c1ccc(N2CCN(C(=O)c3nn(Cc4ccccc4)c(=O)c4ccccc34)CC2)cc1` it is 13.9% (inactive).
Consider `Cc1nc(SCC(=O)NNC(=O)c2ccc(F)cc2)c2ccccc2n1`, for which the inhibition was -5.28% (inactive).
Still for that read-out and setting: the figure for `COc1ccc(Oc2ccc(/C=C/C(=O)c3ccc(O)cc3)cc2[N+](=O)[O-])cc1` is -5.49% (inactive).

In the next assay the test system is transactivating tegument protein VP16 (Human herpesvirus 1), Gal4-VP16 luciferase reporter. In words: repression of VP16-driven luciferase reporter – cell-based, luminescence, high throughput, counter-screen for SRC3 inhibitor project (AID 588794). As to conditions: mammalian cells, at 3.6 µM, hits give high values.
Take `O=C(CCc1ccccc1)N/N=C/c1cc(Br)ccc1O`: the inhibition is 17.2% (inactive).
On the same count and under the same terms, the figure for `CN1/C(=C\C(=O)C[n+]2cccc(Br)c2)C(C)(C)c2ccccc21` is 21.2% (inactive); for `NC(=S)Nc1cc(Cl)cc(Cl)c1` it is 20.4% (inactive); for `Cc1cccc(OCC(=O)NCC(=O)N/N=C/c2ccc(O)cc2O)c1` it is 14% (inactive).
Consider `O=C1C=CC(=O)N1CCNc1ncc(C(F)(F)F)cc1Cl`, for which the inhibition was -14.1% (inactive).
Still for that read-out and setting: the result for `O=C(Nc1ccccc1C(=O)Nc1nnc(C(F)(F)F)s1)c1ccccc1Cl` reads 11% (inactive).
`COc1cc(C=CC(=O)c2ccccc2)cc(OC)c1OC`: the inhibition is 30.1% (active).
The same measure, in the same setting: the result for `CN1CCN(S(=O)(=O)c2ccc(Sc3nnnn3-c3ccccc3)c([N+](=O)[O-])c2)CC1` reads 2.52% (inactive).
The same measure, in the same setting: the figure for `COc1ccc(CN2C(=O)c3cccnc3C2=O)cc1S(=O)(=O)NCc1ccccc1` is -6.65% (inactive); for `CCCCCCSc1ccc([C@H]2N[C@@](CC(C)C)(C(=O)OC)[C@H]3C(=O)N(C)C(=O)[C@@H]23)cc1OC` it is -10.5% (inactive); for `C=C(C(=O)c1ccccc1)C(CC(=O)c1ccccc1)c1ccccc1` (stereo not given) it is 41.1% (active).
The same measure, in the same setting: the result for `CC1(C)CC2(CC(c3ccccc3F)c3cc(Cl)c(O)cc3O2)NC(=S)N1` (stereo not given) reads 6.57% (inactive); that for `CCCCC(O)(CCCC)C(=O)NN(C(=O)OCC)c1ccccc1`, 14.8% (inactive).
Turning to `COc1cccc2[nH]c(=O)c(-c3ccccc3)cc12`, the inhibition is -36.1% (inactive).
On to `O=C(Nc1ccn(Cc2ccccc2F)n1)c1ccc(COc2ccccc2Cl)cc1`, for which the inhibition was 22.1% (inactive).
On the same count and under the same terms, the figure for `COc1ccc(-c2cc(C(=O)N3CCN(c4ncccn4)CC3)c3ccccc3n2)c(OC)c1` is -9.7% (inactive); for `COc1ccc(-n2nc(C(=O)NCC(=O)NCC3COc4ccccc4O3)c3ccccc3c2=O)cc1OC` (stereo not given) it is -7.63% (inactive); for `Cc1cc(=O)oc2cc(NC(=O)COc3cccc(C(F)(F)F)c3)ccc12` it is -7.4% (inactive).
Still for that read-out and setting: the figure for `CC(=O)c1c(O)cc2c3c1OC(C)(C)C1CCC(C)(CC31)O2` (stereo not given) is 30.9% (active).
On the same count and under the same terms, the figure for `O=C(NNC1=Nc2ccccc2SC1)c1ccc(Cl)cc1` is 5.18% (inactive); for `CC(=NNC(=O)c1ccncc1)c1ccc2ccccc2c1O` it is 32.6% (active); for `CCc1cccc(CC)c1NC(=O)CSc1nc2ccc(N3C(=O)C4C(C3=O)[C@H]3C=C[C@@H]4C3)cc2s1` (stereo not given in full) it is 10.2% (inactive).
As for `OC[C@H]1O[C@@H](Oc2ccc(O)cc2)[C@H](O)[C@@H](O)[C@@H]1O`, the inhibition was -4.32% (inactive).
On the same count and under the same terms, the result for `O=C(CCc1ccncc1)NC1CCCc2c1cnn2-c1ccc(F)cc1F` (stereo not given) reads 18.6% (inactive); that for `O=C(CN1CC(c2ccccc2)CC1=O)N/N=C/c1cc(Br)ccc1O` (stereo not given), 10.9% (inactive); that for `COc1ccc2nc(C)cc(Nc3ccc(N4CCN(C)CC4)cc3)c2c1`, 35.3% (active).
Same read-out and setting: the result for `O=C(CCl)NC1CCCc2ccccc21` (stereo not given) reads -5.4% (inactive); that for `Cc1cccc(N2C(=O)c3cccnc3C2=O)c1`, -4.38% (inactive); that for `O=C(NCCCn1ccnc1)C(=O)NCc1ccc(Cl)cc1`, -1.8% (inactive).
On the same count and under the same terms, the figure for `Cc1cccc(NC(=O)c2cc(-c3cccnc3)nc3c(C)cccc23)n1` is 1.11% (inactive).
For the molecule `N#Cc1c(NCc2ccccc2)ccnc1Cl`, the inhibition was 15.9% (inactive).
On the same count and under the same terms, the figure for `CCN(CC)CCOc1c(Br)ccc2c1sc1nc3n(c(=O)c12)CCC3` is 2.47% (inactive); for `C=CCn1c(NCCc2ccccc2)nc2c1c(=O)n(C)c(=O)n2C` it is 28.1% (inactive); for `CCOC(=O)C(=O)NNc1ccc(C)cc1` it is 4.76% (inactive).
The same measure, in the same setting: the result for `Cn1nc(C(F)(F)F)c(-c2ccccc2)c1NC(=O)c1cccnc1` reads 11.4% (inactive); that for `Nc1nc(CCl)nc(N(c2ccccc2)c2ccccc2)n1`, 15.9% (inactive).
Same read-out and setting: the figure for `CC(=O)N(Cc1ccc(F)cc1)C1=C(NCc2ccccc2)C(=O)c2ccccc2C1=O` is 31.9% (active).
With `CC(=O)c1ccc(N2CCN(C(=O)c3nn(Cc4ccccc4)c(=O)c4ccccc34)CC2)cc1`, the inhibition is -1.19% (inactive).
On the same count and under the same terms, the result for `Cc1nc(SCC(=O)NNC(=O)c2ccc(F)cc2)c2ccccc2n1` reads -10.9% (inactive).
As to `COc1ccc(Oc2ccc(/C=C/C(=O)c3ccc(O)cc3)cc2[N+](=O)[O-])cc1`, the inhibition was -5.56% (inactive).
